Usually AC50 stands for the concentration giving half of the maximal activity seen.

Inconclusive results are not listed. The source made the active and inactive calls. How the source made its calls: active means hit-call score of the fitted dose curve at least 0.9, where 1 is the maximum; inconclusive means response in the unintended direction; inactive means score below 0.9.

The nature of this experiment: ACEA_ER_AUC_viability: ACEA Biosciences xCELLigence Real-Time Cell Analysis on Estrogen Receptor Agonism for Viability (AID 2283782).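 Further: continuous compound exposure with impedance area under curve over 80 h; hit means loss of impedance signal meaning reduced cell growth or viability.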 In short, it runs like this: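 T-47D; phenol red-free RPMI1640 + 10% CS-FBS; 8 conc., 1:4 serial, max 100 uM final, ≤0.5% DMSO; n = 2; continuous exposure; impedance monitored to 80 h post-dose; AUC vs DMSO.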
As to `CCCCOCCOCCOC(C)=O`, the call was inactive.

Consider `CC=C(C)C(C)=O`, for which the compound was classed as inactive.

As to `CCCC1CCCC(=O)O1` (stereo not drawn), the outcome was inactive.

Regarding `CCCCOC(=O)CCC(C)=O`, the compound was classed as inactive.

Turning to `C=C(C)C(=O)OCCCCCCCCCCCC`, the compound was classed as inactive.

In the case of `COCC(=O)O`, the compound was classed as inactive.

As for `O=C(Oc1ccccc1)c1ccccc1C(=O)Oc1ccccc1`, the AC50 was 86.1 µM (active).

Turning to `O=C1c2ccccc2C(=O)c2cc(S(=O)(=O)O)ccc21`, the compound was classed as inactive.

For `CC(=O)OC1CCCCC1`, the AC50 is 40.3 µM (active).

For `CC(C)CC(=O)OCc1ccccc1`, the AC50 was 50 µM (active).

`CC(C)c1ccc2ncccc2c1`: the compound was called inactive.

`C=CC(=O)O[C@H]1C[C@@H]2CC[C@@]1(C)C2(C)C`: the compound was classed as inactive.

Take `CC(=O)c1ccccc1O`: the outcome was inactive.

As to `CC(C)(O)Cc1ccccc1`, the AC50 was 27.5 µM (active).

In the case of `C=CCOC(=O)c1ccc(C(=O)OCC=C)c(C(=O)OCC=C)c1`, the call was inactive.

With `CCOC(=O)/C=C\C(=O)OCC`, the AC50 was 82.6 µM (active).

On to `Nc1ccc(Cl)c(N)c1`, for which the AC50 was 73 µM (active).

As for `Cc1noc(NS(=O)(=O)c2ccc(N)cc2)c1C`, the compound was classed as inactive.

On to `CC1CC(=O)CC(C)(C)C1` (stereo not drawn), for which the result was inactive.

Consider `CCC(C)c1ccccc1` (stereo not drawn), for which the compound was classed as inactive.

As to `CCN1CCCC1=O`, the call was inactive.

As to `CCCC/C=C/C=C\C=O`, the AC50 was 88.9 µM (active).

Regarding `COC(=O)c1ccc(C(=O)OC)c(C(=O)OC)c1`, the AC50 is 69.6 µM (active).

In the case of `c1ccc2cnccc2c1`, the compound was classed as inactive.

Take `C=C(C)C1CC=C(C)C(OC(C)=O)C1` (stereo not drawn): the AC50 is 81.5 µM (active).

On to `CC(=O)OCC=C(C)C`, for which the call was inactive.

Take `Nc1ccnc(=O)[nH]1`: the call was inactive.

In the case of `CC(C)=CCl`, the call was inactive.

As to `CC(C)CO`, the compound was classed as inactive.

As for `c1ccc2sc(SSN3CCOCC3)nc2c1`, the AC50 was 84.8 µM (active).

In the case of `CCCCCCCCCCCCCc1ccccc1`, the outcome was inactive.

As to `CC(C)[N+](C)(CCOC(=O)C1c2ccccc2Oc2ccccc21)C(C)C`, the compound was classed as inactive.

Take `O=C1CCCCCCCCCCC1`: the outcome was inactive.

Take `CCNc1nc(NC(C)(C)C)nc(OC)n1`: the AC50 is 26.2 µM (active).

Regarding `CO[Si](CCCS)(OC)OC`, the call was inactive.

Regarding `CC(CC(C)C)=NO`, the outcome was inactive.

In the case of `COC(=O)CC(C)CCC=C(C)C` (stereo not drawn), the call was inactive.

`Clc1cc(Cl)c(Cl)c(Cl)c1Cl`: the outcome was inactive.

For the origin of these results see PubChem BioAssay (EPA / NIEHS).
